Results taken from PubChem BioAssay (NCATS).
Results filed as inconclusive are left out. Where a call stands in place of a potency, no number is given. The source made the active and inactive calls. Calls come from the whole dose curve; as a rule, active = well fitted curve in the direction sought with a large enough effect; inconclusive = small, poorly fitted or top-dose-only effect, or another doubt; inactive = no such curve, though single readings can be large; an effect the other way counts as inactive or inconclusive.

What was measured:
[1] = molecular target: Aldehyde dehydrogenase, mitochondrial (Homo sapiens) (UniProt P05091); test: qHTS for Inhibitors of the Aldehyde Dehydrogenase Family (ALDH2) Primary screen (AID 2061308); note: nearly all actives have a fitted effect of over 55% in size
[2] = molecular target: Retinaldehyde dehydrogenase 3 (Homo sapiens) (UniProt P47895); test: qHTS for Inhibitors of the Aldehyde Dehydrogenase Family (ALDH1A3) Primary screen (AID 2061315)

Compound | Potency [1] | Potency [2]
COc1cc(F)c(S(=O)(=O)N2CCN(S(=O)(=O)c3ccc(N)cc3)CC2)c(F)c1 | inactive | inactive
CC(C)(C)OC(=O)NCCOCCOCCOc1cccc(-n2ncc3c2CCCC3NC(=O)c2ccccn2)c1 (stereo not given) | inactive | inactive
Cc1ccccc1S(=O)(=O)Nc1cnccc1C(=O)Nc1nc(-c2ccccc2)cs1 | inactive | inactive
O=C([C@@H](Cc1ccc(O[S+](=O)([O-])c2ccccn2)cc1)N[S+](=O)([O-])c1cccc2cccnc12)N1CCN(c2ccccc2)CC1 | inactive | inactive
O=C1CC(c2ccccc2)CC2=C1C1(CCCCC1)N=C(Nc1nc3ccccc3o1)N2 (stereo not given) | inactive | inactive
Fc1cc(-c2nc(Nc3ccc(F)c(F)c3)c3ccccc3n2)ccn1 | inactive | inactive
O=C1CCCC2=C1C(c1[nH]ncc1Cl)NC(=NCc1ccccn1)N2 (stereo not given) | inactive | inactive
Cc1ccc(OCCn2c(CCNC(=O)c3ccc(Br)cc3)nc3ccccc32)cc1 | inactive | inactive
c1nc(NCC2CCCO2)c2ccc(-c3ccc4c(c3)OCO4)cc2n1 (stereo not given) | inactive | inactive
Fc1cc(Cl)cc(-c2ccc(CNc3nc(-c4ccccc4C(F)(F)F)nc4ccccc34)cc2)c1 | inactive | inactive
Cc1ccc(-c2ccc(CNc3nc(-c4ccccc4C(C)C)nc4ccccc34)cc2)cn1 | inactive | inactive
Cc1cc(NS(=O)(=O)c2ccc(N(C)C(=O)Cc3ccc(Cl)c(Cl)c3)cc2)no1 | inactive | inactive
Cc1cc2c(s1)c1cnn(Cc3ccccc3Cl)c(=O)c1n2C | inactive | inactive
Cc1ccsc1C1N=C(Nc2nc3ccccc3o2)NC2=C1C(=O)CCC2 (stereo not given) | inactive | inactive
Fc1cccc(CNc2ncnc3ccc(-c4ccc5c(c4)OCO5)cc23)c1 | inactive | inactive
CC1CC(O)/C=C/C(O)/C=C\C(=O)O1 (stereo not given) | inactive | inactive
Cc1cc(C)n2ncc(C(=O)Nc3ccc(C(F)(F)F)cc3)c2n1 | inactive | inactive
COc1cccc(-c2nnc3n2N=C(c2ccc(OC)cc2OC)CS3)c1 | inactive | inactive
Cc1cc(C)nc(NC(=S)N2CCN(c3cc(C#N)cc(C#N)c3)CC2)c1 | inactive | inactive
FC(F)(F)c1ccc(-c2nc(NCc3ccc(-c4ccnc(C(F)(F)F)c4)cc3)c3ccccc3n2)cc1 | inactive | inactive
O=C(O)c1ccc(O)c2ncc(-c3cccc(N4CCOCC4)c3)cc12 | inactive | inactive
Fc1cc(Nc2nc(-c3ccncc3)nc3ccccc23)ccc1OCC(F)(F)F | inactive | inactive
CC1CCC/C=C/C(=O)c2c(O)cc(O)cc2CC(=O)O1 (stereo not given) | inactive | inactive
Cc1cccc(-n2cnc3cc(C(=O)N4CCCC4)ccc32)c1 | inactive | inactive

Compound | Potency [1] | Potency [2]
N#Cc1ccc(NS(=O)(=O)c2ccc(NC(=O)Cc3ccc(F)c(Cl)c3)cc2)cc1 | inactive | inactive
COc1cccc(C2c3c(ncn(-c4cccc(OC)c4)c3=N)Oc3ccc4ccccc4c32)c1 (stereo not given) | inactive | inactive
O=[N+]([O-])c1ccc(CSc2nc3ncc(Br)cc3[nH]2)cc1 | inactive | inactive
Cc1cc(-c2nnc3n2CCCCC3)c(C)n1-c1ccncc1 | inactive | inactive
Fc1cc(Nc2nc(-c3ccncc3)nc3ccccc23)ccc1-c1ccc2[nH]ncc2c1 | inactive | inactive
O=C1CCCC2=C1C(c1[nH]ncc1Cl)N=C(Nc1nc3cc(F)ccc3o1)N2 (stereo not given) | inactive | inactive
Fc1ccc(CNc2nc(-c3ccccc3C(F)(F)F)nc3ccccc23)cc1 | inactive | inactive
CC[C@]1(O)C[C@H]2CN(CCC3C(=Nc4ccccc43)[C@@](C(=O)OC)(c3cc4c(cc3OC)N(C)[C@H]3[C@@](O)(C(N)=O)[C@H](O)[C@]5(CC)C=CCN6CC[C@]43[C@@H]65)C2)C1 (stereo not given in full) | inactive | inactive
O=C(N/C=C/c1ccccc1)c1cccc([S+](=O)([O-])Nc2ccccc2F)c1 | inactive | inactive
Cc1noc(C)c1-c1ccc2ncnc(NCc3cccc(-c4ccccc4)c3)c2c1 | inactive | inactive
COc1ccc(NC(=O)c2cccnc2C)cc1S(=O)(=O)Nc1ccc(Br)cc1 | inactive | inactive
Cc1ccnc(NC(=S)N2CCCc3ccc(C(F)(F)F)cc32)c1 | inactive | inactive
Cc1ccc(-c2cc(C(=O)Nc3ccc(-n4cncn4)cc3)c3ccccc3n2)cc1C | inactive | inactive
Cn1ccc2cc(-c3ccc4ncnc(NCc5ccc6c(c5)OCO6)c4c3)ccc21 | inactive | inactive
N#Cc1ccc(Nc2nn3c(=O)c4ccccc4nc3s2)cc1 | inactive | inactive
O=C(O)c1cccc(-c2cccc(-c3nn4c(=O)cc(N5CCNCC5)nc4s3)c2)c1 | inactive | inactive
Cc1cc2c(s1)c1cnn(Cc3cccc(Br)c3)c(=O)c1n2C | inactive | inactive
O=C(NCCc1nc2ccccc2[nH]1)C1CCCCC1 | inactive | inactive
FC(F)(F)c1cccc(CSc2nc3ncc(Br)cc3[nH]2)c1 | inactive | inactive
CC(=O)c1ccccc1-c1csc2ncnc(Sc3nnnn3C)c12 | inactive | inactive
CCCc1cc(C)n(C)c(=O)c1CN(C)C(=O)c1cc(-c2ccc(N3CCN(C(C)C)CC3)nc2)cc2c1cnn2C(C)C | inactive | inactive
Cc1cc(NS(=O)(=O)c2ccc3c(c2)CCC(=O)N3)ccc1F | inactive | inactive
O=C(Cn1cc(CN(Cc2ccccc2)Cc2ccccc2)nn1)Nc1cc(C(F)(F)F)ccc1Cl | inactive | inactive
NC[C@@H](O)c1ccc(O)c(O)c1 | inactive | inactive

Compound | Potency [1] | Potency [2]
CCN(CC)CCCCn1c(-c2ccccc2)nc2c(NC3CCCCC3)nc(C)nc21 | inactive | inactive
CCCN(Cc1cccs1)c1ncnc2ccc(-c3ccc4c(c3)OCO4)cc12 | inactive | inactive
N#Cc1cc(NC(=O)Nc2nnc(-c3ccncc3)s2)ccc1Cl | inactive | inactive
COC(=O)c1ccccc1S(=O)(=O)Nc1cc(=O)c2ccccc2[nH]1 | inactive | inactive
CC/C(C)=C/C(=O)OC1C(OC2(C)CCC3C(C4C(C)CCC42)C3(C)C)OC(C)C(O)C1O (stereo not given) | inactive | inactive
Cc1cccc(-n2cnc3cc(C(=O)N4CCC(C#N)CC4)ccc32)c1 | inactive | inactive
CC(C)n1cc(-c2ccc(Oc3ccccc3)cc2)c2c(N)ncnc21 | inactive | inactive
Cc1nc(N2CCOCC2)c2nc(-c3ccccc3)n(CCN3CCCC3)c2n1 | inactive | inactive
O=C(CNC(=O)C1CCCCCC1)OC(C(=O)Nc1cc(C(F)(F)F)ccc1Cl)c1ccccc1 (stereo not given) | inactive | inactive
CC(C)CCCCC(=O)N[C@@H](CO)C(=O)N[C@@H](CC(C)C)C(=O)[C@@]1(CO)CO1 | inactive | inactive
CC(C)(C)OC(=O)Cc1nnc(C(C(=O)OCc2ccccc2)c2ccccc2)o1 (stereo not given) | inactive | inactive
COc1cccc(C(=O)NCCc2nc3ccccc3n2CCOc2ccc(C)cc2)c1 | inactive | inactive
O=C1CCCC2=C1C(c1cccc(Oc3ccccc3)c1)N=C(Nc1nc3ccccc3o1)N2 (stereo not given) | inactive | inactive
Cc1ccccc1-c1ccc(NC(=O)c2cccs2)cn1 | inactive | inactive
COc1ccc(COc2ccc(-c3nc4ccccc4[nH]3)cc2)cc1OC | inactive | inactive
CCOc1ccc(C(=O)Nc2ccc(-c3nc4ccccc4s3)cc2)cc1[N+](=O)[O-] | inactive | inactive
CC(=O)c1cccc(NC(=O)Nc2nnc(-c3ccncc3)s2)c1 | inactive | inactive
Cc1nc(NCc2ccccc2)c2nc(-c3ccccc3)n(CC(C)(C)CN(C)C)c2n1 | inactive | inactive
Cc1ccc(C)c(OCCn2c(CCNC(=O)C3CCCCC3)nc3ccccc32)c1 | inactive | inactive
O=C(Nc1nc(Nc2cc(F)cc(F)c2)nc(NC2CCCC2)n1)OCc1ccccc1 | inactive | inactive
CC(C)c1cc(C(=O)N2CC[C@H](NC(=O)C3CC3)C2)n[nH]1 | inactive | inactive
Cc1ccc(NS(=O)(=O)c2cc3c(cc2Cl)NC(=O)CO3)cc1C | inactive | inactive
